Hit rate of the full screen: of about 290,000 compounds, about 260 (0.09%) were called active. No stated cut-off is given here; in the data, active means inhibition above about 50%; inactive means the rest. Shown is part of a subset that was picked to be rich in actives. Measured potencies and affinities stand elsewhere.

The target of the experiment is Kappa-type opioid receptor (Homo sapiens) (UniProt P41145). In words: KOR antagonists, beta-arrestin recruitment, cell-based, luminescence, uHTS (AID 1778). The note with it: antagonist mode, active compounds read high; at 10 µM unless noted.
Chain of Kappa-type opioid receptor (Homo sapiens) (P41145 whole entry, looked up): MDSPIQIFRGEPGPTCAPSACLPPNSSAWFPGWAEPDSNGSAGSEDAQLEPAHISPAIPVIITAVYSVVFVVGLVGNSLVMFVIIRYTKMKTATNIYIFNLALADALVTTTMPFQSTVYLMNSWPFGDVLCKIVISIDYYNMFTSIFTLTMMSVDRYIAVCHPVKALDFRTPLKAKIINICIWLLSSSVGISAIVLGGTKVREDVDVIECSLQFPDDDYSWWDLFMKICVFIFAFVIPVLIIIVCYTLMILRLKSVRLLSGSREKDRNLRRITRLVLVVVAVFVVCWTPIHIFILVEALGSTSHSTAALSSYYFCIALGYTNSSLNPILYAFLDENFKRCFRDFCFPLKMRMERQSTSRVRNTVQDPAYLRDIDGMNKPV
One may read the inhibition as the relative decrease from the control value, in per cent. As for `O=C1c2ccccc2C(=O)N1c1ncc(Cc2ccc(Cl)cc2)s1`, the inhibition is -50.6% (inactive).
As for `COC(=O)c1ccc(N/N=C/c2cc([N+](=O)[O-])cc(OC)c2O)cc1`, the inhibition is -4.6% (inactive).
In the case of `CCOc1ccc(CCNS(=O)(=O)c2cnc[nH]2)cc1OCC`, the inhibition is -14.7% (inactive).
Turning to `O=C(N/N=C(\c1ccccc1)c1cccnc1)c1ccc(O)cc1`, the inhibition was 28.3% (inactive).
Next, `COc1ccc(CCC(N)=O)cc1OC`: -31.9% (inactive); `C/C(=N\Nc1nc2ccccc2[nH]1)c1ccc(C)o1`: 33.8% (inactive).
With `C=CCn1c(O)c(N=NC(=S)Nc2cccc(OC)c2)c2ccccc21`, the inhibition is 52.2% (active).
As for `CCC(=O)Nc1ccc(C(=O)n2ccc(C)n2)cc1`, the figure is 5.2% (inactive); as for `Cn1cnnc1SCC(=O)Nc1ccc(OC(F)F)cc1`, -3.3% (inactive).
As to `O=C(NNC(=O)C1CC=CCC1C(=O)O)c1cccs1` (configuration not stated), the inhibition was 30.6% (inactive).
Turning to `O=C(C1CC1)N1N=C(c2ccc(F)cc2)CC1(O)C(F)(F)F` (configuration not stated), the inhibition is 26.6% [at 20 µM] (inactive).
For the compound `CN(NC(=O)COc1ccccc1)c1ccccc1`, the inhibition is 5.9% (inactive).
For the compound `Nc1nc(NC(=O)c2cccs2)nn1-c1ccccc1`, the inhibition is -23% (inactive).
Consider `COC(=O)c1[nH]c2ccc(C)cc2c1NC(=O)CN1CCN(c2ccc(F)cc2)CC1`, for which the inhibition is -0.7% (inactive).
Consider `O=S(=O)(Nc1ccc(N=Nc2ccc(O)c3ccccc23)cc1)c1ccccc1`, for which the inhibition is -3.4% (inactive).
`C/C(=N\Nc1nc(Cl)c(Cl)cc1Cl)c1ccc(S(=O)(=O)NCc2ccco2)cc1`: the inhibition is -56.4% (inactive).
As for `O=C(CN1CCN(c2ccc(F)cc2)CC1)OCc1ccccc1`, the figure is 21.3% (inactive).
For the compound `CC(C)CNC(=S)N(CCCN(C)C)Cc1cc2cc3c(cc2[nH]c1=O)OCCO3`, the inhibition was -1.3% [at 20 µM] (inactive).
With `CSc1sc2ccccc2[n+]1CCCS(=O)(=O)[O-]`, the inhibition was 21.2% (inactive).
As for `C=CCNCC(=O)Nc1ccccc1SCC(=O)Nc1ccsc1C(=O)OC`, the inhibition is -29% [at 20 µM] (inactive).
In the case of `O=C(CCc1ccccc1)Nc1nnc(-c2ccc3c(c2)OCCO3)o1`, the inhibition was 11.2% (inactive).
Regarding `O=C(Nc1ccc(NC(=O)c2ccccc2Cl)nc1)c1ccco1`, the inhibition was -2% (inactive).
As to `CC(=O)NC1CC2CCCC(C1)N2Cc1ccc(C)cc1` (configuration not stated), the inhibition was -10% (inactive).
Next, `CCc1cc2c(=O)[nH]c(Cc3ccccc3)nc2s1`: -15.3% (inactive).
As for `Cn1c(=O)c(C(=O)NCc2ccccc2Cl)c(O)c2ccccc21`, the inhibition was -41.3% [at 20 µM] (inactive).
As for `CSc1ccc(NC(=O)NCCCN2CCC(Cc3ccccc3)CC2)cc1`, the figure is -20.9% (inactive); as for `COc1ccc(N2CCN(C(=O)c3cc4c(=O)n(Cc5ccccc5)ccc4nc3C)CC2)cc1`, -13.1% (inactive).
`Cc1ccc(/C=C2\SC(=S)N(c3cccnc3)C2=O)cc1`: the inhibition was -11.9% (inactive).
In the case of `CN(C)CCCNC(=S)NCCNc1nc2cc3c(cc2cc1C#N)OCO3`, the inhibition is 0.9% (inactive).
`CCOC(=O)C1CCN(C(=O)c2ccccc2CCc2ccccc2)CC1`: the inhibition was 12.9% (inactive).
With `O=S(=O)(c1cccc2cccnc12)N1CCCCC1`, the inhibition is 2.6% (inactive).
As for `CC(=O)c1sc(-c2ccccc2)cc1N`, the figure is 4.5% (inactive).
On to `CN1N=C(C(=O)N2CCc3c([nH]c4ccccc34)C2c2ccccc2Cl)CCC1=O` (configuration not stated), for which the inhibition is -7% (inactive).
Next, `CCC1CCC(C(=O)NC(C(=O)NCCc2ccc(S(N)(=O)=O)cc2)C(C)C)CC1` (configuration not stated): -31% (inactive).
As for `COc1ccc(OCc2nnc(SCC(=O)Nc3ccccc3C#N)o2)cc1`, the inhibition was -9.7% (inactive).
`Oc1c(C=Nc2cccnc2)sc2ccccc12`: the inhibition is -24.2% (inactive).
As for `CC1(C)Cc2c(c(-c3ccco3)nc3sc4c(NCC5CCCO5)ncnc4c23)CO1` (configuration not stated), the figure is -42.4% (inactive); as for `CCOc1ccc2nc(NC(=O)c3cnccn3)sc2c1`, -3.8% (inactive); as for `Cc1cccc(C)c1NC(=O)C(c1cccs1)N(Cc1ccco1)C(=O)Cn1nnc2ccccc21` (configuration not stated), 53.4% (active).
On to `Cc1onc(-c2ccccc2)c1C(=O)N=C(N)c1ccc(C(F)(F)F)cc1`, for which the inhibition is 19.1% (inactive).
Take `CNc1ncnc(Sc2ccc(Cl)cc2)c1[N+](=O)[O-]`: the inhibition is 8.9% (inactive).
On to `O=C(COc1ccc2c(C(F)(F)F)cc(=O)oc2c1)NCc1cccs1`, for which the inhibition was -40.4% (inactive).
Regarding `Cc1nnc(Sc2cc(NCCO)c([N+](=O)[O-])c3nonc23)s1`, the inhibition was 17.1% (inactive).
As to `CC1CCN(C(=O)COc2ccc3ccccc3c2Br)CC1`, the inhibition was -12.2% (inactive).
As to `CCc1nnc(NC(=O)CSc2nnc(CNc3cccc(Cl)c3)n2CC)s1`, the inhibition was -7.1% (inactive).
Take `CCOc1ccc(CNc2ccc3c(c2)nc(C)n3C)cc1`: the inhibition is 7.3% (inactive).
For the compound `O=C(N/N=C/c1ccccn1)c1ccccc1`, the inhibition is 30.7% (inactive).
In the case of `Cc1[nH]oc(=O)c1N=Nc1ccccc1`, the inhibition is -11% (inactive).
Next, `O=C(OCCCOc1ccc(F)cc1)c1ccc(O)cc1O`: -20.5% (inactive); `COc1ccc(NC(=O)c2ccc(CN(c3cc(Cl)ccc3C)S(=O)(=O)c3ccccc3)cc2)cc1OC`: -2.5% (inactive); `Cc1cc(=S)nc(-c2ccccn2)[nH]1`: -17.8% (inactive).
Regarding `O=C(C1=C[C@H](c2ccccc2)C[C@H](OCc2ccc(CO)cc2)O1)N1CCN(Cc2ccc3c(c2)OCO3)CC1`, the inhibition was -13% (inactive).
For `Cc1csc(NC(=S)Nc2cccc(Cl)c2)n1`, the inhibition was 57.9% (active).
For the compound `O=C(NCCN1CCOCC1)C(=O)NCc1ccc2c(c1)OCO2`, the inhibition was -60.9% [at 20 µM] (inactive).
Consider `N=C1/C(=C\c2ccc(-c3cccc(Cl)c3)o2)C(=O)N=C2SC=C(c3ccccc3)N12`, for which the inhibition was 29.8% (inactive).
As for `COc1ccc(C)cc1NC(=O)CN(c1ccc(F)cc1)S(C)(=O)=O`, the figure is -4.9% (inactive).
Consider `C[C@H](NC(=O)c1ccccc1)C(=O)Nc1nc(-c2ccccn2)cs1`, for which the inhibition was -31% (inactive).
As for `CCNC(=O)NC(=O)C(C)OC(=O)CCS(=O)(=O)c1ccc(C)cc1` (configuration not stated), the figure is -30.7% (inactive); as for `COc1ccc(N2CCN(C(C)C(=O)N3CC(C)OC(C)C3)CC2)cc1` (configuration not stated), -2.4% (inactive); as for `O=C1CCC([N+](=O)[O-])C(c2ccc(Cl)cc2)N1` (configuration not stated), -23.8% (inactive).
As for `CCOC(=O)C1=C(CSc2nc(-c3ccncc3)ccc2C#N)OC(N)=C(C#N)C1c1ccc(OC)cc1` (configuration not stated), the figure is -4.9% (inactive); as for `O=C(NC1CC2CCCC(C1)N2Cc1ccc(F)cc1)c1ccc(F)cc1` (configuration not stated), 13.6% [at 20 µM] (inactive).
For the compound `O=C(C(Sc1ccccc1)c1ccc(Br)cc1)N1CCOCC1` (configuration not stated), the inhibition is 20.5% (inactive).
Regarding `Cc1[nH]n(-c2ccccc2)c(=O)c1/C=N/N1C(=O)c2ccc3c4c(ccc(c24)C1=O)CC3`, the inhibition was -2.7% (inactive).
`COCCN=c1scc(-c2ccccc2)n1/N=C/c1c[nH]c2ccccc12`: the inhibition is 38.5% (inactive).
As to `O=C(Nc1ccccc1)c1ccc(Nc2c([N+](=O)[O-])cc([N+](=O)[O-])c3ccccc23)cc1`, the inhibition is 20.1% (inactive).
Regarding `COc1cc(CNS(=O)(=O)c2ccc3c(c2)CC(C)N3C(=O)C2CCC2)cc(OC)c1OC` (configuration not stated), the inhibition is -10.7% (inactive).
On to `CCOC(=O)N1CCN(S(=O)(=O)c2ccc(C(=O)N(CCCN(C)C)c3nc4ccc(Cl)cc4s3)cc2)CC1`, for which the inhibition was -7.9% (inactive).
As for `CCOC(=O)c1ccc(N/N=C/c2cc(Br)cc([N+](=O)[O-])c2O)cc1`, the inhibition was 60.8% [at 20 µM] (active).
For the compound `CCCCC(C(=O)OCC)C(N)Cc1ccc(F)cc1` (configuration not stated), the inhibition was 65.2% (active).
Regarding `Cc1csc(SCC(=O)NC(=O)C2CCCCC2)n1`, the inhibition was -17.4% (inactive).
For the compound `Cc1ccc(/C=C2\SC(=S)N(c3c(C)n(C)n(-c4ccccc4)c3=O)C2=O)cc1`, the inhibition was -2.4% (inactive).
Take `N#C/C(=C\c1ccco1)C(=O)NCc1ccccc1`: the inhibition is 7.2% (inactive).
Take `O=C(NCc1ccccc1Cl)c1cc(=O)[nH]c2ccccc12`: the inhibition was 4.5% (inactive).
`COc1ccc(CNC(=O)C2CCC(=O)N(CCCN3CCCC3=O)C2)c(OC)c1` (configuration not stated): the inhibition was -21.5% (inactive).
As for `Nc1nc2sc3c(c2c(=O)s1)CCCC3`, the inhibition was -49.8% (inactive).
Regarding `COc1ccc(C(=O)Nc2ccccc2C(=O)N/N=C/c2ccncc2)cc1OC`, the inhibition is -18.4% (inactive).
In the case of `Cc1ccc(N=Nc2ccc(O)c3ncccc23)cc1C`, the inhibition was 60.3% (active).
As to `CCOc1cc(/C=C2\SC(=S)N(Nc3ccccc3)C2=O)ccc1O`, the inhibition was 9% (inactive).
As for `COc1ccc(C(=O)/C=C/C(=O)N(Cc2ccccc2OC)C(C(=O)NC2CCCCC2)c2ccncc2)c(O)c1` (configuration not stated), the inhibition was 12.2% (inactive).
Regarding `O=C(NNc1ccccn1)C(c1ccccc1)c1ccccc1`, the inhibition is 11.4% (inactive).
Turning to `CC(=O)Nc1cccc(NC(=O)COc2nncc3ccccc23)c1`, the inhibition was 13.2% (inactive).
For the compound `O=C(NC1CC2CCCC(C1)N2Cc1ccccc1)c1cccc(F)c1` (configuration not stated), the inhibition was 34.5% (inactive).
Turning to `O=C(CCN1C(=O)S/C(=C/c2ccc(Cl)cc2)C1=O)N1CCOCC1`, the inhibition was 36.7% (inactive).
For the compound `O=S(=O)(Nc1cccc2ccccc12)c1cccs1`, the inhibition was 2.3% (inactive).
For `COc1ccc(C2(NC(C)=O)CCN(C(=O)c3cccs3)CC2)cc1`, the inhibition was -9.8% (inactive).
Turning to `COc1ccc(/C=C/c2ccc3cccc(O)c3n2)cc1Br`, the inhibition is -9.3% (inactive).
Next, `C/C(=N\NC(=O)c1cc(Br)ccc1O)c1cccs1`: -5.5% (inactive); `COC(=O)CC(N)c1ccc(OC)c2ccccc12` (configuration not stated): 15.2% (inactive); `CC(=O)Nc1ccc(NC(=O)c2nc(S(=O)(=O)Cc3ccccc3)ncc2Cl)cc1`: 23.7% (inactive).
With `CCOC(=O)c1cc2cc(CC(=O)c3ccc(OCC)cc3O)ccc2o1`, the inhibition was -2% (inactive).
As for `O=C(O)CNc1nc(-c2ccccc2)c2cc([N+](=O)[O-])ccc2n1`, the inhibition was 4.1% (inactive).

For the origin of these results see PubChem BioAssay AID1778 (Sanford-Burnham Center for Chemical Genomics, 2009).
